According to the supplement of paper PMC11732987, “Enantioselective OTUD7B fragment discovery through chemoproteomics screening and high-throughput optimisation” (Communications Chemistry, 2025):

How the values were obtained:
Experiment in all cases: log2 ratio of Biotin-Ahx-Ub-VS probe labelling (fragment/DMSO); higher = less target engagement (more negative = stronger competition), active = hit call of the paper (q ≤ 0.05, log2 ratio ≤ -1)
Details in all cases: compound concentration: 200 uM; treatment time: 3 h
[1] = target: USP9X (UniProt Q93008)
Method in brief: (§1)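 HEK293T lysate (495 µg per sample, in Tris/CHAPS/IGEPAL buffer with protease inhibitors) was exposed in triplicate for 3 h to fragment at 200 µM or to vehicle, then to Biotin-Ahx-Ub-VS at 0.5 µM final for 1 h. Labelled DUBs were enriched on NeutrAvidin, digested with LysC and trypsin, and analysed by diaPASEF LC-MS/MS. Spectronaut label-free quantities were normalised to the global median, and values are average log2 ratios of fragment over vehicle from an unpaired t-test. Only proteins with ≥2 unique peptides were used.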

[2] = target: UniProt O00487
UniProt O00487, sequence (O00487 whole entry): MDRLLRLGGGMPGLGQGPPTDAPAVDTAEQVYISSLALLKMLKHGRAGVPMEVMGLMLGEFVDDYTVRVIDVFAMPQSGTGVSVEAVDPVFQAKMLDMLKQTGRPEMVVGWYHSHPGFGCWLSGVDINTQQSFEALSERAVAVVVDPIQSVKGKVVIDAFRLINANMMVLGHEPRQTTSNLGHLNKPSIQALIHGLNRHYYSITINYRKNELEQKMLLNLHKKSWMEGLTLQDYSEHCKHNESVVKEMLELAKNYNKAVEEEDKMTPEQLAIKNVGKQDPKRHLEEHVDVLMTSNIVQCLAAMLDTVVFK
Method in brief: as §1

[3] = target: UniProt O00507
UniProt O00507, sequence (O00507 whole entry): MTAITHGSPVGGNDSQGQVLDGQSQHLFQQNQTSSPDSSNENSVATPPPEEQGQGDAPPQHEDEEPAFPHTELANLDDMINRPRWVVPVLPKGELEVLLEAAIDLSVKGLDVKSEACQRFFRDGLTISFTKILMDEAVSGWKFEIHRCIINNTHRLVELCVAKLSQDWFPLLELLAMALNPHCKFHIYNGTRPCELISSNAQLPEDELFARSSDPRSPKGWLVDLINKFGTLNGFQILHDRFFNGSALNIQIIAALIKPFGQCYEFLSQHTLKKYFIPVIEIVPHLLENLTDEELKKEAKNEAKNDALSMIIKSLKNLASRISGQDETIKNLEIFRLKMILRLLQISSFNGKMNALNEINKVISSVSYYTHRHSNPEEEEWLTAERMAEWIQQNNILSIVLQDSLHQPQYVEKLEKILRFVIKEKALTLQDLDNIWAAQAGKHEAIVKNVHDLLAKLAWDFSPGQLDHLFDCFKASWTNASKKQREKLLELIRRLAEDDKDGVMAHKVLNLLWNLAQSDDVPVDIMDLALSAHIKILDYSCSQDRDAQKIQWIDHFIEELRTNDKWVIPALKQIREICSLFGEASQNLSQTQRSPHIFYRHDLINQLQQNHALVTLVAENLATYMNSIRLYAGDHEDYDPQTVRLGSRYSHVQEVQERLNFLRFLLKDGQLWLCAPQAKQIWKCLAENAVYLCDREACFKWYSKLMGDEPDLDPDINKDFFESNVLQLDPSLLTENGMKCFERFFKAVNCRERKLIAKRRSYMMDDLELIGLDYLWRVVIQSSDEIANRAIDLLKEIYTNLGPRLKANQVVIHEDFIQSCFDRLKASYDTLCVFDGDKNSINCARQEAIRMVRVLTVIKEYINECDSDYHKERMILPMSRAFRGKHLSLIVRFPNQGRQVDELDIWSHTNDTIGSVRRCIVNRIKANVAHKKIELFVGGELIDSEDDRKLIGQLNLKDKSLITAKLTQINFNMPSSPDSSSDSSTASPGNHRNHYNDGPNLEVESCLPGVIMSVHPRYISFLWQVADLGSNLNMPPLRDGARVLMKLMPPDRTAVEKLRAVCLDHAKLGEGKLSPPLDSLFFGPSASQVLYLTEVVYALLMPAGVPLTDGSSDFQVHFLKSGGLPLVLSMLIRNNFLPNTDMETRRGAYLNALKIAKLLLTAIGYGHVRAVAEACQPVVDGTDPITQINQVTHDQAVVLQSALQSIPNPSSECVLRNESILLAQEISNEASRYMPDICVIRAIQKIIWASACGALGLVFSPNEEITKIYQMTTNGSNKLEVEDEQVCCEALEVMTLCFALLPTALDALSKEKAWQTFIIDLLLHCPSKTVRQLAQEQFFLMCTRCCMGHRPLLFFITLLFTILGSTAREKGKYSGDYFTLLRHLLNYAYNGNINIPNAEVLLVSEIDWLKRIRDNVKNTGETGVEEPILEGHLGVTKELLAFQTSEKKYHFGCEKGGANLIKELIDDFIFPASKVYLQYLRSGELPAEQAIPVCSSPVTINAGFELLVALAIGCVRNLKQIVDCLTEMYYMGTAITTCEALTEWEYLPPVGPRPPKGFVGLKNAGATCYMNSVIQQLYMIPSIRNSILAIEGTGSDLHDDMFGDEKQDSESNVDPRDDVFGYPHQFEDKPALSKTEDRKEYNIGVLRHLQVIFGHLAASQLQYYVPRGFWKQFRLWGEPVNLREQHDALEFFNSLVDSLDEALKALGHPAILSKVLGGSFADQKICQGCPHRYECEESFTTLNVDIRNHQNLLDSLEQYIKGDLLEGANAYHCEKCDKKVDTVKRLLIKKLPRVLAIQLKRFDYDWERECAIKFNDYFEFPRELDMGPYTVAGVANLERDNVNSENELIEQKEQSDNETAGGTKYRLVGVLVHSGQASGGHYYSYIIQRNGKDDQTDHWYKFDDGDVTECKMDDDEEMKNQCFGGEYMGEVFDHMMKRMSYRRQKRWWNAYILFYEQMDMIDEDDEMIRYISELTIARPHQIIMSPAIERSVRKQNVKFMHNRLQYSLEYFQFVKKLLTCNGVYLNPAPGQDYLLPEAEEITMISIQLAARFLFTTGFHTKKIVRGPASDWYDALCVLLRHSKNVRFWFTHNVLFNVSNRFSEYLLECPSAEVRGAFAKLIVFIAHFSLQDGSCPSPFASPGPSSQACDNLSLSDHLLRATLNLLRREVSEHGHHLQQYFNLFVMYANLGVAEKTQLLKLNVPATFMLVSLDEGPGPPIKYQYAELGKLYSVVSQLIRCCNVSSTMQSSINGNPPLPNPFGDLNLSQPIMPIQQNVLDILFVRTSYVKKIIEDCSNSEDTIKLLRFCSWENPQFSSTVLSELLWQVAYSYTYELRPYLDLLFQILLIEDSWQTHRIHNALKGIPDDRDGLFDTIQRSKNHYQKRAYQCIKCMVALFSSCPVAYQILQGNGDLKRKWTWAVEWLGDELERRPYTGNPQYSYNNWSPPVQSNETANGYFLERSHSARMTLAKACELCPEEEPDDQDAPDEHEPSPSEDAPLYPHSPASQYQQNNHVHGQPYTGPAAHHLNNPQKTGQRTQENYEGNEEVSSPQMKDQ
Method in brief: as §1

[4] = target: UniProt P51784
UniProt P51784, sequence (P51784 whole entry): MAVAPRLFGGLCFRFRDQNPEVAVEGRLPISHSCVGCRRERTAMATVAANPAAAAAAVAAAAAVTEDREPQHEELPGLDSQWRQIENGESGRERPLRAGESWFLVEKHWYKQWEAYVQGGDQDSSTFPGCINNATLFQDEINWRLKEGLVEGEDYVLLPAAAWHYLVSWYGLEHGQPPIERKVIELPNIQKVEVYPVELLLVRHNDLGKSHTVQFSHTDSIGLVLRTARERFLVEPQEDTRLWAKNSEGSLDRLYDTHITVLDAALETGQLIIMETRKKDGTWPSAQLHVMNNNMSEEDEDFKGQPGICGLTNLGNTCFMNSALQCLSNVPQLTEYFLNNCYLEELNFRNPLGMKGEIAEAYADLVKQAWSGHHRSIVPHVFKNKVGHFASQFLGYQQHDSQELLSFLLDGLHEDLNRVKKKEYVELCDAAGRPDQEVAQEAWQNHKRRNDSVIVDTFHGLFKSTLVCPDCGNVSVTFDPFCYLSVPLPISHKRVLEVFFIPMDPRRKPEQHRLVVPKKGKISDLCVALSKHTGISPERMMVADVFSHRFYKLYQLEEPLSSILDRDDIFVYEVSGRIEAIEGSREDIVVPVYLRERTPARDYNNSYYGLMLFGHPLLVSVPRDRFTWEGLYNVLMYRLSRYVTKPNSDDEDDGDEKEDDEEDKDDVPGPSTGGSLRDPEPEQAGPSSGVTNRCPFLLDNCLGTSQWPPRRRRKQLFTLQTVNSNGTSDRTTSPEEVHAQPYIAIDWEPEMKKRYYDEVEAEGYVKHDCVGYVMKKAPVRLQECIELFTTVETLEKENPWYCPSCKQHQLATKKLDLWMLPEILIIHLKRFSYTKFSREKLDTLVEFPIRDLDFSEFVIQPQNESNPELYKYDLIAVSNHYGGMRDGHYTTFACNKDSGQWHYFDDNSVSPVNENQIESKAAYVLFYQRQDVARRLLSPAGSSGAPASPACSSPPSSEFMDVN
Method in brief: as §1

[5] = target: T1, UniProt Q5T2D3
T1 sequence (whole entry): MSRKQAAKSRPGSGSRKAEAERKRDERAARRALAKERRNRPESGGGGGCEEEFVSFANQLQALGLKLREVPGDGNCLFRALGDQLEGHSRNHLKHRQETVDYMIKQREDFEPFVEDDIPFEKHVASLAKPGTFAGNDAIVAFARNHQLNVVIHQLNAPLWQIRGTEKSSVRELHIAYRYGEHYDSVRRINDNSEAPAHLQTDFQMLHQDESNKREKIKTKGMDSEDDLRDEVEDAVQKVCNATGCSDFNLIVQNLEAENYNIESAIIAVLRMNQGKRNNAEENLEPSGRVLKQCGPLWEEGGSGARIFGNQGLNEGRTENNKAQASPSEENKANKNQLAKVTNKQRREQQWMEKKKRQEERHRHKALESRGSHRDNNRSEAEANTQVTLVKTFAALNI
Method in brief: as §1

[6] = target: T2, UniProt Q8TE49
T2 sequence (whole entry): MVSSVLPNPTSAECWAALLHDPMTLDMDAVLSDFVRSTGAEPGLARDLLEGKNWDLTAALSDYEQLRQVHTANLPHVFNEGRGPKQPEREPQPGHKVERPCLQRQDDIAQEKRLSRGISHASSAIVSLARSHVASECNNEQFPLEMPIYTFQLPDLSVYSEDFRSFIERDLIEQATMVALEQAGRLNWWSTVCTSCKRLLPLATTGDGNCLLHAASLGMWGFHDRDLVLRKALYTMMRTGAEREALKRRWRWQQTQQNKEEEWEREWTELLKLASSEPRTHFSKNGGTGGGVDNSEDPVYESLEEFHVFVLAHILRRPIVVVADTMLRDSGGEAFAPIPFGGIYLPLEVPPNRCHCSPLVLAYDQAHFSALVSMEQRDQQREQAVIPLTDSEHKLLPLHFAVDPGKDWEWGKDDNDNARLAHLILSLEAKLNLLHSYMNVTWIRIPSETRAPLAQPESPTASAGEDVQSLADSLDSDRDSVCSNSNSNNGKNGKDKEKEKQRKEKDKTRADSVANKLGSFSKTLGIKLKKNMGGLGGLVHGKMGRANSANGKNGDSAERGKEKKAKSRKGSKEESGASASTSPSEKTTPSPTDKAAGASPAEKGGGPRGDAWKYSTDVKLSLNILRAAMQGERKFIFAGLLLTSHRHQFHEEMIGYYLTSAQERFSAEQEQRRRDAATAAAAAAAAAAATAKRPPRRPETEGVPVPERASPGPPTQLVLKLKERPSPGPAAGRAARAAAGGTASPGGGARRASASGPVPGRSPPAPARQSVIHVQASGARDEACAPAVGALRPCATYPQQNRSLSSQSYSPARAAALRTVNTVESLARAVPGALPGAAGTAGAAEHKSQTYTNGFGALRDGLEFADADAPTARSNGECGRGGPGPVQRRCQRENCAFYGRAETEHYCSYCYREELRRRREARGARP
Method in brief: as §1

[7] = target: T3, UniProt Q9P2H5
T3 sequence (whole entry): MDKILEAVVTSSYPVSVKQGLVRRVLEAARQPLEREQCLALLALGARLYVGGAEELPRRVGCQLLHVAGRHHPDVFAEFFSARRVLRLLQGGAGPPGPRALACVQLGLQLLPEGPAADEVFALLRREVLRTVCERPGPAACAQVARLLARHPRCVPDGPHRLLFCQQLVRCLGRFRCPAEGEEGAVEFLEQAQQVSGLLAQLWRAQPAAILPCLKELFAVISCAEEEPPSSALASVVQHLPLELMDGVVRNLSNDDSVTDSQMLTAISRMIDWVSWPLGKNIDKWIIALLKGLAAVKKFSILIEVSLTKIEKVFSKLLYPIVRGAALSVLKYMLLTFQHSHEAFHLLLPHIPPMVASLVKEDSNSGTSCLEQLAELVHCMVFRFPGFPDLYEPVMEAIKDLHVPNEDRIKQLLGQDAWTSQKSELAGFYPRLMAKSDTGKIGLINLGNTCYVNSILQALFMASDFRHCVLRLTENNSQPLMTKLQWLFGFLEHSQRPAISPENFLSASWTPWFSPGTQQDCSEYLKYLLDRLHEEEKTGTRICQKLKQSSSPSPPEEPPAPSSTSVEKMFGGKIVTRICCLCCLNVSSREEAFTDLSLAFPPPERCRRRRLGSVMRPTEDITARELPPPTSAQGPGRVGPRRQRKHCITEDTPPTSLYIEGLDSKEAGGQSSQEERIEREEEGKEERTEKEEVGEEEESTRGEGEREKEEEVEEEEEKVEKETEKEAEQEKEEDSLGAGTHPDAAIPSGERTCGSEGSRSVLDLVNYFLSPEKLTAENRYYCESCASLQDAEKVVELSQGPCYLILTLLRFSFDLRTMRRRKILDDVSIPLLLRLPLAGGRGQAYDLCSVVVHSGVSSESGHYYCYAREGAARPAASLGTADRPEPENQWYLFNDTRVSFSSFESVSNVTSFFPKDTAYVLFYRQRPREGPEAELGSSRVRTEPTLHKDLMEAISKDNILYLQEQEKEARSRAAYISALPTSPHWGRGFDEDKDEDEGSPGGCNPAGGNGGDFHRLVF
Method in brief: as §1

[8] = target: T4, UniProt Q9UGI0
T4 sequence (whole entry): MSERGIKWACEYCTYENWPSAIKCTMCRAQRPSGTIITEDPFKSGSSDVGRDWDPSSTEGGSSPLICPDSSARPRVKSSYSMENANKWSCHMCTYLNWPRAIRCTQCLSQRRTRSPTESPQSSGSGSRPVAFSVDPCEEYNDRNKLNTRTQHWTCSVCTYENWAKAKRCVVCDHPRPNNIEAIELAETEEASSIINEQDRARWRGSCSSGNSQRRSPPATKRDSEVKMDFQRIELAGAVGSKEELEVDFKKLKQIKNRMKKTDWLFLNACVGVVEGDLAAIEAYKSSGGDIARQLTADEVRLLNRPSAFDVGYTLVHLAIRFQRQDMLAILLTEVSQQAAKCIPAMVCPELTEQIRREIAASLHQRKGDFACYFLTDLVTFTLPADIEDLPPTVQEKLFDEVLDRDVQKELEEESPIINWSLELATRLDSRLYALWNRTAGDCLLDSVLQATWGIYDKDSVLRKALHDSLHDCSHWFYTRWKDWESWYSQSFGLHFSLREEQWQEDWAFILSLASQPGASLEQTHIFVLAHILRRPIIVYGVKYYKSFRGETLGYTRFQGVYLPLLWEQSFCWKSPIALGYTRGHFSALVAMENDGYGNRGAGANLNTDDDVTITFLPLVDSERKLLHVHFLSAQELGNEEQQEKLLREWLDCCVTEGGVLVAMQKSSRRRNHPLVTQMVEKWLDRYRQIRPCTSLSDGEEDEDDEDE
Method in brief: as §1

[9] = target: T5, YOD1 (UniProt Q5VVQ6)
T5 sequence (whole entry): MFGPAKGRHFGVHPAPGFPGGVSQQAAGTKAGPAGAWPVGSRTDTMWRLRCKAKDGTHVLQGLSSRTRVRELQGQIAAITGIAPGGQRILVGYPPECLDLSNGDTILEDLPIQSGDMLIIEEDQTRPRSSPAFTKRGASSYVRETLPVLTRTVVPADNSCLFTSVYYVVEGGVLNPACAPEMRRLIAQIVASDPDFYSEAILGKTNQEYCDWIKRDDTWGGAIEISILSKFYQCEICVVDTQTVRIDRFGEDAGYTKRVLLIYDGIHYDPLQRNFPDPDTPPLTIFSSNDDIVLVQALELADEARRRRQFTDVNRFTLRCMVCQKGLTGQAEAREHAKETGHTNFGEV
Method in brief: as §1

Measured: log2 ratio of Biotin-Ahx-Ub-VS probe labelling

CC(NC(=O)CCl)c1csc(-c2ccccc2)n1.Cl (centres undefined)
active: [6] -1.08
inactive: [1] -0.619 | [2] -0.213 | [3] -0.472 | [4] -0.138 | [5] -0.671 | [7] -0.482 | [8] -0.494 | [9] -0.459
